# Measurements taken from the supplement of paper PMC4466140.
# Experiments:
# Assay in all cases: SPOT peptide array binding signal intensity (averaged, normalized) (arbitrary units (background-subtracted, floor 0; scale differs between SH3 domains)); higher = stronger binding of the SH3 domain to the peptide
# [1] = target: AgAbp1
# Method in brief: (§1)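 Detection of bound protein relied on anti-GST antibody, an HRP anti-mouse secondary and luminol, with imaging and quantification in Genespotter. The bound protein was GST-fused SH3 domains from four yeast species, incubated at 10 μg/ml overnight at 4°C in TBS-based blocking buffer on cellulose membranes carrying synthetic 15-mer peptides with cysteines replaced by serines. Binding signal is normalized, background-subtracted spot intensity averaged over replicates, in arbitrary units that differ between domains.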
# [2] = target: AgBbc1
# Method in brief: as §1
# [3] = target: AgBem1-D1
# Method in brief: as §1
# [4] = target: AgBzz1-D1
# Method in brief: as §1
# [5] = target: AgBzz1-D2
# Method in brief: as §1
# [6] = target: AgCyk3
# Method in brief: as §1
# [7] = target: AgFus1
# Method in brief: as §1
# [8] = target: AgHof1
# Method in brief: as §1
# [9] = target: AgHse1
# Method in brief: as §1
# [10] = target: AgLsb1
# Method in brief: as §1
# [11] = target: AgLsb4
# Method in brief: as §1
# [12] = target: AgMyo5
# Method in brief: as §1
# [13] = target: AgNbp2
# Method in brief: as §1
# [14] = target: AgRvs167
# Method in brief: as §1
# [15] = target: AgSho1
# Method in brief: as §1
# [16] = target: AgSla1-D1-D2
# Method in brief: as §1
# [17] = target: AgSla1-D3
# Method in brief: as §1
# [18] = target: CaAbp1-D1
# Method in brief: as §1
# [19] = target: CaAbp1-D2
# Method in brief: as §1
# [20] = target: CaBbc1
# Method in brief: as §1
# [21] = target: CaBem1-D1
# Method in brief: as §1
# [22] = target: CaBzz1-D1
# Method in brief: as §1
# [23] = target: CaBzz1-D2
# Method in brief: as §1
# [24] = target: CaCyk3
# Method in brief: as §1
# [25] = target: CaFus1
# Method in brief: as §1
# [26] = target: CaHof1
# Method in brief: as §1
# [27] = target: CaHse1
# Method in brief: as §1
# [28] = target: CaLsb1
# Method in brief: as §1
# [29] = target: CaLsb4
# Method in brief: as §1
# [30] = target: CaMyo5
# Method in brief: as §1
# [31] = target: CaNbp2
# Method in brief: as §1
# [32] = target: CaRvs167
# Method in brief: as §1
# [33] = target: CaRvs167-3
# Method in brief: as §1
# [34] = target: CaSho1
# Method in brief: as §1
# [35] = target: CaSla1-D1-D2
# Method in brief: as §1
# [36] = target: CaSla1-D3
# Method in brief: as §1
# [37] = target: ScAbp1
# Method in brief: as §1
# [38] = target: ScBbc1
# Method in brief: as §1
# [39] = target: ScBem1-D1
# Method in brief: as §1
# [40] = target: ScBzz1-D1
# Method in brief: as §1
# [41] = target: ScBzz1-D2
# Method in brief: as §1
# [42] = target: ScCyk3
# Method in brief: as §1
# [43] = target: ScFus1
# Method in brief: as §1
# [44] = target: ScHof1
# Method in brief: as §1
# [45] = target: ScHse1
# Method in brief: as §1
# [46] = target: ScLsb1
# Method in brief: as §1
# [47] = target: ScLsb2
# Method in brief: as §1
# [48] = target: ScLsb3
# Method in brief: as §1
# [49] = target: ScLsb4
# Method in brief: as §1
# [50] = target: ScMyo3
# Method in brief: as §1
# [51] = target: ScMyo5
# Method in brief: as §1
# [52] = target: ScNbp2
# Method in brief: as §1
# [53] = target: ScPex13
# Method in brief: as §1
# [54] = target: ScRvs167
# Method in brief: as §1
# [55] = target: ScSho1
# Method in brief: as §1
# [56] = target: ScSla1-D1-D2
# Method in brief: as §1
# [57] = target: ScSla1-D3
# Method in brief: as §1
# [58] = target: SpAbp1-D1
# Method in brief: as §1
# [59] = target: SpBbc1
# Method in brief: as §1
# [60] = target: SpBzz1-D1
# Method in brief: as §1
# [61] = target: SpBzz1-D2
# Method in brief: as §1
# [62] = target: SpCyk3
# Method in brief: as §1
# [63] = target: SpHof1
# Method in brief: as §1
# [64] = target: SpHof1-2
# Method in brief: as §1
# [65] = target: SpHof1-3
# Method in brief: as §1
# [66] = target: SpHse1
# Method in brief: as §1
# [67] = target: SpLsb1
# Method in brief: as §1
# [68] = target: SpLsb4
# Method in brief: as §1
# [69] = target: SpMyo1
# Method in brief: as §1
# [70] = target: SpNbp2
# Method in brief: as §1
# [71] = target: SpPex13
# Method in brief: as §1
# [72] = target: SpRvs167
# Method in brief: as §1
# [73] = target: SpSla1-D1-D2
# Method in brief: as §1
# [74] = target: SpSla1-D3
# Method in brief: as §1
binder,measurement,setting,value
GDHPKGPPPPPPPDE,SPOT peptide array binding signal intensity,[1],≤ 0
same,SPOT peptide array binding signal intensity,[2],1
same,SPOT peptide array binding signal intensity,[3],≤ 0
same,SPOT peptide array binding signal intensity,[4],870
same,SPOT peptide array binding signal intensity,[5],85
same,SPOT peptide array binding signal intensity,[6],≤ 0
same,SPOT peptide array binding signal intensity,[7],3.5
same,SPOT peptide array binding signal intensity,[8],≤ 0
same,SPOT peptide array binding signal intensity,[9],≤ 0
same,SPOT peptide array binding signal intensity,[10],≤ 0
same,SPOT peptide array binding signal intensity,[11],11.5
same,SPOT peptide array binding signal intensity,[12],1360
same,SPOT peptide array binding signal intensity,[13],9
same,SPOT peptide array binding signal intensity,[14],0.167
same,SPOT peptide array binding signal intensity,[15],11
same,SPOT peptide array binding signal intensity,[16],6
same,SPOT peptide array binding signal intensity,[17],358
same,SPOT peptide array binding signal intensity,[18],≤ 0
same,SPOT peptide array binding signal intensity,[19],≤ 0
same,SPOT peptide array binding signal intensity,[20],≤ 0
same,SPOT peptide array binding signal intensity,[21],≤ 0
same,SPOT peptide array binding signal intensity,[22],3200
same,SPOT peptide array binding signal intensity,[23],2040
same,SPOT peptide array binding signal intensity,[24],≤ 0
same,SPOT peptide array binding signal intensity,[25],≤ 0
same,SPOT peptide array binding signal intensity,[26],0.25
same,SPOT peptide array binding signal intensity,[27],6.5
same,SPOT peptide array binding signal intensity,[28],≤ 0
same,SPOT peptide array binding signal intensity,[29],5.5
same,SPOT peptide array binding signal intensity,[30],41
same,SPOT peptide array binding signal intensity,[31],≤ 0
same,SPOT peptide array binding signal intensity,[32],≤ 0
same,SPOT peptide array binding signal intensity,[33],1.25
same,SPOT peptide array binding signal intensity,[34],≤ 0
same,SPOT peptide array binding signal intensity,[35],≤ 0
same,SPOT peptide array binding signal intensity,[36],1.75
same,SPOT peptide array binding signal intensity,[37],≤ 0
same,SPOT peptide array binding signal intensity,[38],2.5
same,SPOT peptide array binding signal intensity,[39],≤ 0
same,SPOT peptide array binding signal intensity,[40],4000
same,SPOT peptide array binding signal intensity,[41],31.5
same,SPOT peptide array binding signal intensity,[42],≤ 0
same,SPOT peptide array binding signal intensity,[43],2.5
same,SPOT peptide array binding signal intensity,[44],≤ 0
same,SPOT peptide array binding signal intensity,[45],7.5
same,SPOT peptide array binding signal intensity,[46],≤ 0
same,SPOT peptide array binding signal intensity,[47],≤ 0
same,SPOT peptide array binding signal intensity,[48],≤ 0
same,SPOT peptide array binding signal intensity,[49],≤ 0
same,SPOT peptide array binding signal intensity,[50],1390
same,SPOT peptide array binding signal intensity,[51],1300
same,SPOT peptide array binding signal intensity,[52],≤ 0
same,SPOT peptide array binding signal intensity,[53],≤ 0
same,SPOT peptide array binding signal intensity,[54],0.333
same,SPOT peptide array binding signal intensity,[55],≤ 0
same,SPOT peptide array binding signal intensity,[56],≤ 0
same,SPOT peptide array binding signal intensity,[57],≤ 0
same,SPOT peptide array binding signal intensity,[58],≤ 0
same,SPOT peptide array binding signal intensity,[59],1.25
same,SPOT peptide array binding signal intensity,[60],42
same,SPOT peptide array binding signal intensity,[61],1.5
same,SPOT peptide array binding signal intensity,[62],≤ 0
same,SPOT peptide array binding signal intensity,[63],≤ 0
same,SPOT peptide array binding signal intensity,[64],1.5
same,SPOT peptide array binding signal intensity,[65],≤ 0
same,SPOT peptide array binding signal intensity,[66],85.2
same,SPOT peptide array binding signal intensity,[67],0.5
same,SPOT peptide array binding signal intensity,[68],≤ 0
same,SPOT peptide array binding signal intensity,[69],1500
same,SPOT peptide array binding signal intensity,[70],≤ 0
same,SPOT peptide array binding signal intensity,[71],2
same,SPOT peptide array binding signal intensity,[72],9
same,SPOT peptide array binding signal intensity,[73],9
same,SPOT peptide array binding signal intensity,[74],≤ 0
